# In PubChem BioAssay (NCI):
# This is part of a sample that, as a whole, favours compounds with a hit. Of some 83,000 tested, about 20% had one in any assay.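 Step 1: grow cells in 96-well plates. Step 2: add test compound at a single concentration. Step 3: incubate 48 h. Step 4: record percent growth.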 A number with no mark means an inactive call. The source made the active and inactive calls. Rule for the calls: active = growth percent below 10; inactive = the rest.
# Tests used:
# Experiment in all cases: NCI-60 one-dose screen, 48 h (100 = growth as untreated, 0 = no growth, -100 = all killed)
# Conditions in all cases: 10 µM unless noted
# NCI-H23 lung = system: NCI-H23 lung
# NCI-H226 lung = system: NCI-H226 lung
# NCI-H322M lung = system: NCI-H322M lung
# HOP-62 NSCLC = system: HOP-62 NSCLC
# NCI-H460 lung = system: NCI-H460 lung
# HOP-92 NSCLC = system: HOP-92 NSCLC
# NCI-H522 lung = system: NCI-H522 lung
# A549/ATCC NSCLC = system: A549/ATCC NSCLC
# 786-0 renal = system: 786-0 renal
# COLO 205 colon = system: COLO 205 colon
# DU-145 prostate = system: DU-145 prostate
# K-562 leukemia = system: K-562 leukemia
# MALME-3M melanoma = system: MALME-3M melanoma
# MDA-MB-231 breast = system: MDA-MB-231 breast
# RXF 393 renal = system: RXF 393 renal
# SF-268 CNS = system: SF-268 CNS
# SF-295 CNS = system: SF-295 CNS
# SF-539 CNS = system: SF-539 CNS
# UACC-257 melanoma = system: UACC-257 melanoma
# M14 melanoma = system: M14 melanoma
Structure (SMILES),growth (NCI-H23 lung),growth (NCI-H226 lung),growth (NCI-H322M lung),growth (HOP-62 NSCLC),growth (NCI-H460 lung),growth (HOP-92 NSCLC),growth (NCI-H522 lung),growth (A549/ATCC NSCLC),growth (786-0 renal),growth (COLO 205 colon),growth (DU-145 prostate),growth (K-562 leukemia),growth (MALME-3M melanoma),growth (MDA-MB-231 breast),growth (RXF 393 renal),growth (SF-268 CNS),growth (SF-295 CNS),growth (SF-539 CNS),growth (UACC-257 melanoma),growth (M14 melanoma)
O=c1cc/c(=N\Nc2ccccc2)c(=O)/c1=N/Nc1ccccc1,93.9%,108%,93.7%,84.8%,95.7%,-1.02% (active),110%,123%,112%,137%,106%,105%,119%,100%,121%,90.5%,122%,94.6%,137%,82.2%
CCOc1cc2c(Cl)ncnc2c(OCC)c1OCC,79.6%,91.6%,65.4%,90.9%,99%,86.9%,58.8%,95.6%,105%,95.8%,-56.1% (active),19.5%,83.8%,77.7%,-5.68% (active),33.9%,96.1%,92.5%,-17% (active),73.7%
N=C(N)c1ccc(-c2ccc(-c3ccc4ccccc4c3)s2)cc1,88.7%,96.7%,97%,97.6%,99.7%,79.3%,104%,71.5%,95%,97.9%,99.6%,1.51% (active),105%,95.4%,61.6%,94.7%,102%,97%,106%,99.6%
CCCCN(CCCC)C(=N)c1ccnc2ccccc12,108%,116%,110%,119%,108%,96.4%,102%,96.7%,115%,125%,117%,110%,98.8%,119%,127%,103%,93.8%,113%,66.2%,110%
C=C(C)[C@@H]1C[C@@H]2Cc3ccc(Cl)c(C)c3N1O2,97.4%,107%,108%,98%,106%,77.5%,84.8%,89.9%,98.5%,112%,97.3%,91.3%,120%,91.5%,99.4%,96.8%,95.4%,90.8%,90%,105%
Nc1ncnc2c1c(-c1ccc(Oc3ccccc3)cc1)nn2C[C@@H]1SSC[C@@H]1O,28.8%,46.7%,61.8%,48.8%,-30.5% (active),-4.45% (active),-22.1% (active),22.1%,57.5%,33.8%,34%,2.87% (active),-7.41% (active),52%,37.7%,29.7%,38.3%,40.9%,14.6%,-85.1% (active)
NC1N=C(SCC(=O)N2CCN(c3cc4c(cc3F)c(=O)c(C(=O)O)cn4C3CC3)CC2)NC(=O)/C1=C/c1ccc(Cl)cc1 (stereo not given),103%,106%,107%,103%,110%,114%,94.7%,103%,103%,115%,112%,99.2%,108%,104%,110%,96.2%,94.4%,97.8%,105%,104%
COc1cc(NC(=O)SC2=NCCS2)cc(OC)c1,95%,98.7%,110%,108%,101%,84.7%,86.4%,101%,101%,109%,101%,93.6%,102%,110%,120%,106%,113%,90.6%,104%,103%
